Data reported in PubChem BioAssay AID2544 (Sanford-Burnham Center for Chemical Genomics, 2010).
About 390 (0.12%) of roughly 330,000 compounds were called active. The full list was thinned out, with actives kept by preference. Values without a mark were called inactive.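 Rule for the calls: active = inhibition reaching a set limit with compound at 10 µM in the primary screen (cut at about 35% in these data); inactive = the rest.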

Target: Intestinal-type alkaline phosphatase (Homo sapiens) (UniProt P09923)
Sequence (P09923 whole entry, looked up): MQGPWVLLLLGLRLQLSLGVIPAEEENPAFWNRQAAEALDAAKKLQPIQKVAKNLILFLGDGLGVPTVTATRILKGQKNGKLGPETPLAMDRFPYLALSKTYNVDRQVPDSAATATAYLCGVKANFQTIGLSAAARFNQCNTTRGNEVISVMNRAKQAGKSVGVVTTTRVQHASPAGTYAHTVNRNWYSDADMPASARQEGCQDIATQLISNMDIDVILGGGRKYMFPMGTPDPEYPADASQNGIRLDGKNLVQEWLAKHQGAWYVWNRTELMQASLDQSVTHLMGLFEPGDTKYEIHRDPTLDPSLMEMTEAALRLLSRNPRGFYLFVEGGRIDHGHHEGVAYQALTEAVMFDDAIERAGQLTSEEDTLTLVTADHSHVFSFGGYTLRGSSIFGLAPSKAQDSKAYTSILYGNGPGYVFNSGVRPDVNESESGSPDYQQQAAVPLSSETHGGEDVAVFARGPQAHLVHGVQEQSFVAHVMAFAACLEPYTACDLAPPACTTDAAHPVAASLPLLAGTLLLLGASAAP
Test: blockers of intestinal alkaline phosphatase activity – biochemical, luminescence, uHTS, primary screen (AID 2544);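 note: plate controls were DMSO wells with enzyme for no effect and no-enzyme buffer wells for full effect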
Settings: purified IAP, CDP-Star luminescence, 30 min; at 10 µM; active compounds read high

| SMILES | inhibition |
| --- | --- |
| COc1ccccc1N=Nc1c(O)[nH]c(=S)[nH]c1=O | 37.5% (active) |
| CN(c1ccccc1)c1ccc([N+](=O)[O-])c2nonc12 | 45.8% (active) |
| Cc1ccc2c(c1)=C/C(=C\c1c(O)[nH]c(=O)[nH]c1=O)C(=O)N=2 | -9.3% |
| CCOCCc1c(O)[nH]c(=S)[nH]c1=O | 7.2% |
| O=C(OCCN1CCOCC1)C1(c2ccccc2)CCCC1 | -11.7% |
| Cc1ccc2c(c1)C1CN(C)CCC1N2C(=O)Cn1nnc(-c2ccccc2F)n1 (stereo not given) | -5.5% |
| COc1ccc(-n2c(O)c(C(C)=Nc3ccc4c(c3)CCC4)c(=O)[nH]c2=O)cc1 | -16.1% |
| COc1ccc(NC(=O)c2cn(CCC#N)nc2-c2ccc([N+](=O)[O-])cc2)cc1 | 1.2% |
| CCN(CC)c1ccc([N+](=O)[O-])c2cccnc12 | 26.2% |
| O=C1N=c2ccccc2=C/C1=C\c1c(O)[nH]c(=S)[nH]c1=O | -13% |
